Most compounds without a hit are left out; they make up all but 18% or so of the library.
TDP1 cell CPT: DT40-hTDP1 cell growth loss with CPT; chicken DT40 Tdp1-/-;hTDP1 cells + 20 nM CPT, ATP luminescence, 48 h; Potency, µM (highest dose often 46.2 µM), hits mostly inhibitors; 12% of 420,000 active; note: nearly all actives have a fitted effect of over 55% in size
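Chicken DT40 Tdp1-/- cells stably complemented with human TDP1 were seeded at 400 cells/well in medium containing 20 nM camptothecin, exposed to pin-transferred compounds, and grown at 37 °C for at least 48 hr. Viability was read as ATP luminescence.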
PLK1 PBD block: PLK1 (human) polo-box domain binding inhibition; P53350; Plk1 PBD binding of FITC phosphopeptide, fluorescence polarization; Potency, µM, most hits filed as inhibitors; 2.8% of 360,000 active; AID 720504; note: series mostly up to about 57 µM; nearly all actives have a fitted effect of over 65% in size
DT40 TDP1 no CPT: qHTS for Inhibitors of human tyrosyl-DNA phosphodiesterase 1 (TDP1): qHTS in cells in absence of CPT. DT40 Tdp1-/- hTDP1 cells, no CPT, ATP luminescence, 48 h. Potency, µM (doses to about 46.2 µM), usual class: inhibitors. 15% of 420,000 active; note: nearly all actives have a fitted effect of over 55% in size
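Luminescent ATP content (CellTiter-Glo) served as the growth readout. Knockout chicken DT40 cells expressing human TDP1 were exposed to compounds without camptothecin for a minimum 48 hr at 37 °C.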
VDR inh: vitamin D3 receptor (human) inhibition. P11473. VDR-SRC2-3 peptide fluorescence polarization, 2 h. Potency, µM, actives largely listed as inhibitors. 0.93% of 400,000 active
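Two reagent solutions held at 4 deg C in the dark were dispensed, compounds pinned at 23 nl, and the mixture incubated 2 h at room temperature. Read-out: fluorescence polarization of VDR–SRC2-3 peptide binding.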
KAT2A inh: GCN5L2 (KAT2A) acetyltransferase inhibition | GCN5L2 HAT assay, ThioGlo1 CoA-SH fluorescence | 0.21% of 390,000 active | AID 504327 | Potency, µM (highest dose often 58.9 µM), actives largely listed as inhibitors
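GCN5L2 (20nM final) in 50mM HEPES, 0.1mM EDTA pH 7.5, 0.01% Tween-20 was preincubated 15 min at room temperature with compound, then given ThioGlo1 (50uM), H3(1-25) peptide (75uM) and acetyl-CoA (70uM); CoA-thiol fluorescence (Ex340/Em540) was read at 0 and 20 min.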
TDP1 inh: inhibitors of human tyrosyl-DNA phosphodiesterase TDP1; 0.28% of 350,000 active; Potency, µM (doses to about 130 µM), actives largely listed as inhibitors; Q9NUW8; recombinant TDP1, AlphaScreen DNA substrate cleavage; note: nearly all actives have a fitted effect of over 40% in size
Target sequence (Q9NUW8 whole entry, looked up): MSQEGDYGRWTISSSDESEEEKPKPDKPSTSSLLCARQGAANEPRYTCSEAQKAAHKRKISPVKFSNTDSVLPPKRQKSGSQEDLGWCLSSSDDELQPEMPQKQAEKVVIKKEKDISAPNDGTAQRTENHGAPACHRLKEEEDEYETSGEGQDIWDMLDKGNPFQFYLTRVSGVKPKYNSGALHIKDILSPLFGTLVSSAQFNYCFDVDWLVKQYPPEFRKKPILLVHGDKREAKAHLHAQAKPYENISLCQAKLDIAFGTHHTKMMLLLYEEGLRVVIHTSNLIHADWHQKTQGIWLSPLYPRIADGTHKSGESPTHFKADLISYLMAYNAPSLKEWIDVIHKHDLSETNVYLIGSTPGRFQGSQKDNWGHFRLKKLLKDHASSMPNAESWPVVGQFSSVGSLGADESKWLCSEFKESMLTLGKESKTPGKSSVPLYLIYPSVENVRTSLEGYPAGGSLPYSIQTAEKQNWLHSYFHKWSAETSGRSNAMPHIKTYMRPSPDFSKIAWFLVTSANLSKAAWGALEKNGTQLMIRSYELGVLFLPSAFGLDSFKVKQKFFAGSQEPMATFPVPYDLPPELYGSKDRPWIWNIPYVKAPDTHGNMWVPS
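Enzyme-compound mixtures sat 15 min at room temperature, followed by a 5 min reaction with 15 nM final substrate and 10 min with AlphaScreen beads. Recombinant human Tdp1 was used at 1 nM final.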
Of the large screens only hits and unclear results are named; the others gave an inactive call; ! = repeats disagree. Calls come from the whole dose curve; as a rule, active = well fitted curve in the direction sought with a large enough effect; inconclusive = small, poorly fitted or top-dose-only effect, or another doubt; inactive = no such curve, though single readings can be large; an effect the other way counts as inactive or inconclusive.

C=CCOc1ccc(CN(C)C(=O)CNC(=O)c2ccc(-c3ccccc3)cc2)cc1	TDP1 cell CPT inconclusive, DT40 TDP1 no CPT 21µM (no result: TDP1 inh)
COc1ccccc1CNC(=O)COC(=O)c1ccccc1SCC(=O)N1CCCC1	TDP1 cell CPT inconclusive, DT40 TDP1 no CPT inconclusive
COc1ccc(C2CC(c3cccs3)=NN2S(=O)(=O)c2ccc(C)cc2)cc1 (stereo unspecified)	TDP1 cell CPT 23µM, DT40 TDP1 no CPT 23µM (no result: KAT2A inh, TDP1 inh)
Cn1c(=O)c(-c2ccccc2)nc2cnc(OCc3ccccc3)nc21	none (no result: PLK1 PBD block, TDP1 inh)
CCOC(=O)c1c(NC(=O)C2C3C=CC(C3)C2(C)C(=O)O)sc2c1CCCC2 (stereo unspecified)	TDP1 cell CPT 13µM, DT40 TDP1 no CPT 18µM, TDP1 inh inconclusive
CCN1/C(=C2\C(=O)N(C)C(=S)N2C)C=Cc2cc(C)ccc21	TDP1 cell CPT inconclusive, DT40 TDP1 no CPT inconclusive
CC1CCN(S(=O)(=O)c2ccc3c(ccc(=O)n3CC(=O)Nc3ccc(C(C)C)cc3)c2)CC1	TDP1 cell CPT inconclusive, DT40 TDP1 no CPT inconclusive (no result: PLK1 PBD block)
O=C(N=Nc1c(O)[nH]c2ccccc12)c1cccc(S(=O)(=O)Nc2ccccc2Cl)c1	TDP1 cell CPT inconclusive, PLK1 PBD block 30µM
COc1cccc(N2CCN(c3ncnc4onc(-c5ccc(F)cc5)c34)CC2)c1	none (no result: PLK1 PBD block)
Cc1c(C(=O)Nc2cc(F)ccc2F)sc2nc3n(c(=O)c12)CCCCC3	TDP1 cell CPT inconclusive
O=C(NC(=O)c1ccccc1)Nc1cccc(S(=O)(=O)N2CCCCC2)c1	none (no result: TDP1 inh)
CCOc1ccc(CCNC(=O)c2sc3ncccc3c2-n2c(C)ccc2C)cc1	TDP1 cell CPT 13µM, DT40 TDP1 no CPT 14.6µM (no result: PLK1 PBD block)
CCc1ccc(-n2nnc(-c3nc(-c4ccc(C)cc4)no3)c2N)cc1	none (no result: PLK1 PBD block)
COC(=O)c1ccc2nc(-c3cccc(Cl)c3)c(Cc3ccsc3)n2c1	TDP1 cell CPT inconclusive, DT40 TDP1 no CPT 16µM (no result: VDR inh, KAT2A inh, TDP1 inh)
O=[N+]([O-])c1cccc(CSc2nnc(Cc3ccccc3)n2-c2ccc(F)cc2)c1	TDP1 cell CPT 18µM, DT40 TDP1 no CPT inconclusive
COc1ccc(CCNC(=O)CCN2C(=O)C3CC=CCC3C2=O)cc1OC (stereo unspecified)	TDP1 cell CPT inconclusive, PLK1 PBD block 24µM, DT40 TDP1 no CPT 23µM
COc1cc(CN2CCCC(C(=O)c3ccc4c5c(cccc35)CC4)C2)cc(OC)c1O (stereo unspecified)	TDP1 cell CPT 4.6µM, PLK1 PBD block inconclusive, DT40 TDP1 no CPT 4.6µM
O=C(Nc1ccc(-c2csc(Nc3ccccc3)n2)cc1)c1cccc(C(F)(F)F)c1	TDP1 cell CPT 2.9µM, DT40 TDP1 no CPT 4.1µM
COc1cccc(CN2CCCC(C(=O)N3CCCCC3)C2)c1 (stereo unspecified)	none (no result: TDP1 inh)
O=C(O)c1ccc2c(ccc3nn(-c4ccc(/C=C/c5ccc(-n6nc7ccc8cc(C(=O)O)ccc8c7n6)cc5[S+](=O)([O-])[O-])c([S+](=O)([O-])[O-])c4)nc32)c1	TDP1 inh 2.51µM (no result: PLK1 PBD block, KAT2A inh)
CO[C@@]12[C@@H]3N[C@@H]3CN1C1=C(C(=O)C(N)=C(C)C1=O)[C@@H]2COC(N)=O	TDP1 cell CPT 0.12µM, DT40 TDP1 no CPT 0.1µM (no result: KAT2A inh, TDP1 inh)
CCSc1ncc(Cl)c(C(=O)Nc2nnc(CC)s2)n1	none (no result: PLK1 PBD block)
CC1=C(C(=O)Nc2ccccc2)C(c2ccccn2)n2nc(SCc3ccccc3Cl)nc2N1 (stereo unspecified)	TDP1 cell CPT inconclusive, DT40 TDP1 no CPT inconclusive (no result: PLK1 PBD block)
Nc1ccc(Oc2ccc3c(c2)C(=O)N(CC2CCCO2)C3=O)cc1 (stereo unspecified)	none
COc1cc(C2c3cc4c(cc3OC(N3CCOCC3)C2C)OCO4)cc(OC)c1OC(C)=O (stereo unspecified)	TDP1 cell CPT inconclusive, DT40 TDP1 no CPT 26µM (no result: KAT2A inh, TDP1 inh)
CCOC(=O)c1c(-c2ccccc2)nc2ccc(Cl)cn12	TDP1 cell CPT inconclusive, DT40 TDP1 no CPT 16µM
CCOC(=O)c1c(NC(=O)C(=O)N/N=C/c2ccc(OCC)cc2)sc2c1CCCCC2	TDP1 cell CPT inconclusive, DT40 TDP1 no CPT inconclusive

Source: PubChem (National Center for Advancing Translational Sciences (NCATS))
